These results are taken from PubChem BioAssay AID449768 (Vanderbilt High Throughput Screening Facility, 2010).

About 1,400 (1.3%) of roughly 110,000 compounds were called active. The full list was thinned out, with actives kept by preference. A number with no mark means an inactive call.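 The calls were made as follows: active = Z score or B-score, a plate-position-corrected score, falls beyond the plate's 99.7% confidence bounds, in either direction; inactive = both scores lie inside the 99.7% bounds.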

Sequence of Sodium-dependent dopamine transporter (Homo sapiens) (Q01959 whole entry, looked up): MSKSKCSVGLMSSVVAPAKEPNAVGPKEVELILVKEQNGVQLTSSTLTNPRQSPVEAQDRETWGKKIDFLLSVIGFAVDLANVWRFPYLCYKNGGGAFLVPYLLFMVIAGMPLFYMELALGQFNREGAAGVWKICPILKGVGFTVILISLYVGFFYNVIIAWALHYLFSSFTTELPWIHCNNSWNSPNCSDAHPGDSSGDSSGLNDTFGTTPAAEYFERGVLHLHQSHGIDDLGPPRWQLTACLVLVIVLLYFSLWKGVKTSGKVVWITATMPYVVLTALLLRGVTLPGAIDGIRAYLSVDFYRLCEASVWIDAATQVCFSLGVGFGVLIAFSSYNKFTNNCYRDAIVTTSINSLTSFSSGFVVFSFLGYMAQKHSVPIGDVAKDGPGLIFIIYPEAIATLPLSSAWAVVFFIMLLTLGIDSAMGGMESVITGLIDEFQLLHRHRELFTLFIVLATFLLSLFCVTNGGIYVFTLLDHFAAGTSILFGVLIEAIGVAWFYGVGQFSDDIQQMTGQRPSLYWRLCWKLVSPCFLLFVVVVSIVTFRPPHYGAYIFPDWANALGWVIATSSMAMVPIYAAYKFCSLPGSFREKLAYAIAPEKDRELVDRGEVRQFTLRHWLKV

This test addresses Sodium-dependent dopamine transporter (Homo sapiens) (UniProt Q01959). The experiment in a line: changed hDAT dopamine uptake under cocaine IC80, either direction, primary screen, cocaine antagonist project, cell-based, LLC-PK1 hDAT, [14C]-dopamine uptake, MLSMR (AID 449768).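 Also: scored against the spread of the other compound wells on the same plate.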 The note with it: LLC-PK1 hDAT cells, [14C]-dopamine uptake with cocaine IC80; at 10 µM; actives deviate in either direction.
For the compound `COc1ccc(CN2CC[C@H]3C=CC[C@@H](C(=O)N4CCOCC4)[C@H]3C2=O)cc1OC`, the B-score is 0.696.
For the compound `Cc1nc(C(=O)Nc2ccc(Cl)cc2)sc1C1(C)CC(c2ccccc2)=NO1` (stereo unspecified), the B-score is 0.677.
The value for `COc1cccc(/C=N/NC(=O)c2cccc([N+](=O)[O-])c2)c1OS(=O)(=O)c1ccc(C)cc1` was -0.0993; that for `CC(C)n1cnc2c(Nc3cccc(Cl)c3)nc(N(CCO)CCCO)nc21` was 0.4; that for `CCC(=O)NCCc1nc2ccccc2n1CC` was -0.73.
The value for `CCOC(=O)c1ccc(NC(=O)c2c(NCc3ccccc3)[nH]c(=O)[nH]c2=O)cc1` was -0.0313; that for `Cc1c(NC(=O)C(C)OC(=O)c2cc3c4ccccc4n(C)c3s2)c(=O)n(-c2ccccc2)n1C` (stereo unspecified) was 4.67 (active); that for `CC1(C)CC[C@]2(C(=O)O)CC[C@]3(C)C(=CCC4[C@@]5(C)CC[C@H](O)C(C)(C)C5[C@H](O)C[C@]43C)[C@@H]2C1` (stereo partly specified) was 1.56.
As for `Cc1ccc(/C=N/NC(=O)C2=NNC(c3ccccc3)(c3ccccc3)C2)c(O)c1`, the B-score was -0.164.
Consider `COC(=O)[C@H](Cc1ccccc1)NC(=O)Nc1ccc(S(N)(=O)=O)cc1`, for which the B-score is 0.0225.
The value for `CCOC(=O)c1ccccc1NC(=O)c1c(N)n(C)c(=O)[nH]c1=O` was -0.18.
In the case of `O=C(CCCN1C(=O)c2cccc3cccc(c23)C1=O)N1CCN(Cc2ccc3c(c2)OCO3)CC1`, the B-score was 3.8 (active).
Consider `CC(C)NC(=O)NCCCCCCS(C)=O` (stereo unspecified), for which the B-score is 0.321.
In the case of `NC(=O)CC[C@@H]1NC(=O)[C@@H]2CCCN2C(=O)c2cc([N+](=O)[O-])cc(F)c2NCCC[C@@H](C(N)=O)NC1=O`, the B-score was -0.0519.
In the case of `COc1ccc(F)cc1S(=O)(=O)Nc1ccc2c(c1)OCO2`, the B-score is -0.037.
On to `C#CCNC(=O)[C@H](Cc1ccc(C(=O)c2ccccc2)cc1)NC(=O)OC(C)(C)C`, for which the B-score was -0.105.
The value for `COc1cc(C(=O)Nc2nccs2)cc(OC)c1OC` was -0.0124; that for `CCOC(=O)c1[nH]c2ccc(OC)cc2c1NC(=O)N1CCOCC1` was 2.03.
For the compound `CCc1ccc(NC(=O)CSc2nc3ccccc3c(=O)n2CCN2CCOCC2)cc1`, the B-score was 0.477.
With `CCCCN1C(=S)NC[C@@H]1C(C)CC` (stereo partly specified), the B-score was -0.761.
The value for `COc1ccc(S(=O)(=O)N2CCC(C(=O)N3CCc4ccccc4C3)CC2)cc1OC` was 0.19.
The value for `Cc1ccc(NC(=O)CCN2CCc3ccccc3C2)cc1` was 2.16 (active); that for `CCOc1cc(-c2noc(CCC(=O)N3CCOCC3)n2)ccc1OC` was 2.65 (active).
With `Cc1nc(SCC(=O)Nc2cc(C)on2)c2c(C)c(C)sc2n1`, the B-score was 0.457.
The value for `CCOC(=O)c1c(C2CC2)csc1NC(=O)CSCc1c(C)noc1C` was 0.395; that for `O=[N+]([O-])c1ccccc1NCc1ccc(Cl)cc1` was -0.347; that for `O=C(NCCC1=CCCCC1)C1CCN(Cc2cnn(-c3ccccc3)c2-n2cccc2)CC1` was 3.85 (active).
As to `CCOc1cc2[nH]c(=O)n(CCC(=O)NCc3ccc(OC)cc3)c(=O)c2cc1OCC`, the B-score is -0.216.
The value for `Cc1ccc(OCC(=O)Nc2ccc(-c3nc4ncccc4o3)cc2)cc1` was -8.77 (active); that for `NC(=O)C[C@@H]1NC(=O)CNC(=O)c2cc([N+](=O)[O-])cc(I)c2NCCC(C(N)=O)NC1=O` (stereo partly specified) was 0.453; that for `COC(=O)CCCC1=CC2=CC(=O)C(C)(OC(=O)c3cccs3)C(=O)C2=CN1c1cccc(C#N)c1` (stereo unspecified) was -2.03.
The value for `CCC(C)[C@@H](C(=O)N1CCNCC1)n1cc(CCCCN)nn1` (stereo partly specified) was -0.575; that for `O=C1c2ccccc2S(=O)(=O)c2cc(N3CCN(c4ccccn4)CC3)ccc21` was 0.34.
`Cc1cccc(NC(=O)c2sc3nc4c(c(-c5ccco5)c3c2N)CCC4)c1`: the B-score was -8.82 (active).
With `CC(=O)Nc1ccc(NC(=O)c2sc3nc4c(c(-c5ccc(C)cc5)c3c2N)CCC4)cc1`, the B-score is -0.372.
The value for `C/C=C(/C)C(=O)Nc1cccc(C2=NOC3(C2)C[C@@H](C(N)=O)N(C(=O)C2(C)CC2)C3)c1` (stereo partly specified) was -0.445; that for `COC(C[C@@H]1O[C@@H]1C(=O)[C@H](C)OCc1ccccc1)OC` was -1.33; that for `C#CCOCCOCCOCCNc1nc(N2CCN(C(=O)[C@H](CCC(=O)O)n3cc(C(N)CO)nn3)CC2)nc(N2CCN(C(=O)[C@H](CCCCN)n3cc(C(N)[C@H](C)CC)nn3)CC2)n1` (stereo partly specified) was -0.0414.
The value for `COc1ccc(CNC(=O)C2(CC3CC(c4ccccc4)=NO3)CCN(C(=O)c3cccc(O)c3)CC2)cc1` (stereo unspecified) was 0.0185.
The value for `CCC1SC2=NCCN2C1(O)c1ccc(Cl)cc1` (stereo unspecified) was -5.92 (active); that for `O=C1N[C@H](Cc2ccccc2)C(=O)N[C@H]1Cc1cn(S(=O)(=O)c2ccccc2)c2ccccc12` was -1.21.
In the case of `Cc1nc(SCC(=O)N2CC(=O)Nc3ccccc32)c2c(C)c(C)sc2n1`, the B-score was 2.75 (active).
With `CCCOc1ccc(C2C(C(=O)c3ccc(C)o3)=C(O)C(=O)N2CCCn2ccnc2)cc1` (stereo unspecified), the B-score was 0.735.
The value for `CC1(c2nnc(-c3ccncc3)o2)CC(c2cccnc2)=NO1` (stereo unspecified) was -0.313; that for `Cc1noc(C)c1CSCC(=O)Nc1nc2ccc(Oc3ccccc3)cc2s1` was 3.18 (active).
For `COC(C/C=C/C(=O)[C@@H](C)OCc1ccccc1)OC`, the B-score was 0.0548.
